Test results from PubChem BioAssay (NCI).
This is part of a sample that, as a whole, favours compounds with a hit. Of some 83,000 tested, about 20% had one in any assay.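 Step 1: grow cells in 96-well plates. Step 2: add test compound at a single concentration. Step 3: incubate 48 h. Step 4: record percent growth.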 The source made the active and inactive calls. The calls were made as follows: active = growth percent below 10; inactive = the rest.

What was measured:
Experiment in all cases: NCI-60 one-dose screen, 48 h (100 = growth as untreated, 0 = no growth, -100 = all killed)
Conditions in all cases: 10 µM unless noted
SR leukemia = test system: SR leukemia
OVCAR-8 ovarian = test system: OVCAR-8 ovarian
OVCAR-5 ovarian = test system: OVCAR-5 ovarian
OVCAR-4 ovarian = test system: OVCAR-4 ovarian
SK-OV-3 ovarian = test system: SK-OV-3 ovarian
IGROV1 ovarian = test system: IGROV1 ovarian
OVCAR-3 ovarian = test system: OVCAR-3 ovarian
HS 578T breast = test system: HS 578T breast
NCI/ADR-RES ovarian = test system: NCI/ADR-RES ovarian
T-47D breast = test system: T-47D breast
BT-549 breast = test system: BT-549 breast
SW-620 colon = test system: SW-620 colon
MCF7 breast = test system: MCF7 breast
HCT-116 colon = test system: HCT-116 colon
HCC-2998 colon = test system: HCC-2998 colon
KM12 colon = test system: KM12 colon
MDA-MB-435 melanoma = test system: MDA-MB-435 melanoma

Measured: growth

CCCCn1c(-c2ccc(C(=O)O/N=C(\N)c3ccc(OC)cc3)cc2)nc(-c2ccccc2)c1-c1ccccc1
active: SR leukemia -47.4% | OVCAR-8 ovarian -16.8% | IGROV1 ovarian -70.2% | OVCAR-3 ovarian -6.99% | HS 578T breast -8.31% | NCI/ADR-RES ovarian -39.5% | T-47D breast -31.8% | SW-620 colon 5.52% | MCF7 breast -24.7% | HCT-116 colon -33.6% | HCC-2998 colon 1.5% | KM12 colon 9.02%
inactive: OVCAR-5 ovarian 24.1% | OVCAR-4 ovarian 23.1% | SK-OV-3 ovarian 87% | BT-549 breast 11.7%

CCCCCCn1c(-c2ccc(C(=O)O/N=C(\N)c3ccc4ccccc4c3)cc2)nc(-c2ccccc2)c1-c1ccccc1
active: SR leukemia -37.7% | IGROV1 ovarian -48.3% | NCI/ADR-RES ovarian 3.92%
inactive: OVCAR-8 ovarian 64.6% | OVCAR-5 ovarian 71.6% | OVCAR-4 ovarian 56.8% | SK-OV-3 ovarian 91% | OVCAR-3 ovarian 74.8% | HS 578T breast 46.8% | T-47D breast 28.9% | BT-549 breast 79.6% | SW-620 colon 71.8% | MCF7 breast 37.9% | HCT-116 colon 40.5% | HCC-2998 colon 93.8% | KM12 colon 68.6%

CCOC(=O)NCCc1ccccc1
inactive: SR leukemia 74% | OVCAR-8 ovarian 108% | OVCAR-5 ovarian 112% | OVCAR-4 ovarian 121% | SK-OV-3 ovarian 106% | IGROV1 ovarian 85.3% | HS 578T breast 105% | T-47D breast 106% | BT-549 breast 108% | MDA-MB-435 melanoma 108% | SW-620 colon 99.2% | HCT-116 colon 108% | HCC-2998 colon 90.3% | KM12 colon 108%

CN1CCN(Cc2ccc(NC(=O)c3ccc(C(C)(C)C)c(C#Cc4cnc5cccnn45)c3)cc2C(F)(F)F)CC1
active: SR leukemia -49.7% | OVCAR-8 ovarian -30.4% | OVCAR-5 ovarian -25.4% | SK-OV-3 ovarian -56.6% | OVCAR-3 ovarian -68.5% | HS 578T breast -24.8% | NCI/ADR-RES ovarian -43.5% | MDA-MB-435 melanoma -88.5% | SW-620 colon -61.9% | MCF7 breast -74.3% | HCT-116 colon -70.8% | HCC-2998 colon -81.6% | KM12 colon -80.8%
inactive: OVCAR-4 ovarian 15% | T-47D breast 26.6% | BT-549 breast 88.5%

COC(=O)CCC/C=C\C[C@H]1C=CC(=O)/C1=C/C[C@@H](O)CCc1cccc(C(F)(F)F)c1
inactive: OVCAR-4 ovarian 20% | SK-OV-3 ovarian 24.6% | HS 578T breast 32.3%
active: SR leukemia -15.3% | OVCAR-8 ovarian 8.44% | OVCAR-5 ovarian -26.6% | OVCAR-3 ovarian -62.5% | NCI/ADR-RES ovarian 9.64% | T-47D breast 9.77% | BT-549 breast -11.4% | MDA-MB-435 melanoma -82.2% | SW-620 colon -40% | MCF7 breast 6.5% | HCT-116 colon -89% | HCC-2998 colon -89.6% | KM12 colon -51.9%

CC/C=C\C[C@@H]1C/C=C2/C(=O)C=C[C@H]2C/C=C\CCCC(=O)O1
inactive: NCI/ADR-RES ovarian 10.9% | T-47D breast 10.3%
active: SR leukemia -30.3% | OVCAR-8 ovarian 4.94% | OVCAR-5 ovarian -32.8% | OVCAR-4 ovarian 5.92% | SK-OV-3 ovarian -8.9% | OVCAR-3 ovarian -95.4% | HS 578T breast -1.47% | MDA-MB-435 melanoma -59.1% | SW-620 colon -65.1% | MCF7 breast -9.37% | HCT-116 colon -93.5% | HCC-2998 colon -83.3% | KM12 colon -92.3%

CCCCCCCNC(=O)CCCNc1ncnc2c1ncn2-c1cccc(C(C)O)c1 (stereo unspecified)
inactive: SR leukemia 84.2% | OVCAR-8 ovarian 91.1% | OVCAR-5 ovarian 88.2% | OVCAR-4 ovarian 84.8% | SK-OV-3 ovarian 104% | OVCAR-3 ovarian 87.1% | HS 578T breast 97.4% | NCI/ADR-RES ovarian 95.8% | T-47D breast 74.1% | BT-549 breast 93.5% | MDA-MB-435 melanoma 97.5% | SW-620 colon 101% | MCF7 breast 86.6% | HCT-116 colon 104% | HCC-2998 colon 103% | KM12 colon 95.6%

O=C(O)CCC/C=C\C[C@H]1C=CC(=O)/C1=C/C[C@@H](O)CCc1cccc(C(F)(F)F)c1
inactive: OVCAR-8 ovarian 10.3% | OVCAR-4 ovarian 32.8% | SK-OV-3 ovarian 44.3% | HS 578T breast 37.6% | T-47D breast 21.4% | MCF7 breast 11%
active: SR leukemia -7.7% | OVCAR-5 ovarian 8.7% | OVCAR-3 ovarian -36.1% | NCI/ADR-RES ovarian 5.22% | BT-549 breast 5.1% | MDA-MB-435 melanoma -53.5% | SW-620 colon -35.8% | HCT-116 colon -66.4% | HCC-2998 colon -84.4% | KM12 colon -47%

O=C(O)c1cn(C2CC2)c2cc(N3CCN(C(=O)Nc4nc(-c5ccccc5)cs4)CC3)c(F)cc2c1=O
active: SR leukemia 4.63% | OVCAR-3 ovarian 7.8% | MCF7 breast 7.78%
inactive: OVCAR-8 ovarian 13.8% | OVCAR-5 ovarian 50.3% | OVCAR-4 ovarian 62.4% | SK-OV-3 ovarian 14.7% | HS 578T breast 40.6% | NCI/ADR-RES ovarian 76.7% | T-47D breast 23.2% | BT-549 breast 10.3% | MDA-MB-435 melanoma 21% | SW-620 colon 29.4% | HCT-116 colon 17.5% | HCC-2998 colon 34.4% | KM12 colon 13.8%

CNCCCNc1nc2ccccc2c2c(=O)c3cc(OC)ccc3sc12
active: SR leukemia -30.2% | SW-620 colon -50.3% | HCC-2998 colon -71%
inactive: OVCAR-8 ovarian 72.7% | OVCAR-5 ovarian 92.2% | OVCAR-4 ovarian 61.2% | SK-OV-3 ovarian 84.9% | IGROV1 ovarian 68.1% | HS 578T breast 75% | NCI/ADR-RES ovarian 80.6% | T-47D breast 81.7% | BT-549 breast 89.2% | MDA-MB-435 melanoma 37.3% | MCF7 breast 59.4% | HCT-116 colon 10.3% | KM12 colon 35.3%

Cc1cccc2c3c(sc12)C(c1ccc(Cl)cc1)C(C#N)=C(/N=C/c1ccc(Cl)cc1)O3 (stereo unspecified)
active: NCI/ADR-RES ovarian 9.29% | MCF7 breast 9.92%
inactive: SR leukemia 24.1% | OVCAR-8 ovarian 25% | OVCAR-5 ovarian 24.6% | OVCAR-4 ovarian 52.9% | SK-OV-3 ovarian 59% | IGROV1 ovarian 21.9% | HS 578T breast 14.3% | T-47D breast 51% | BT-549 breast 22.7% | SW-620 colon 26.1% | HCT-116 colon 13.4% | HCC-2998 colon 16.2%

COC(=O)C(Cc1ccccc1)NC(=O)NC(=O)NC(=O)CI (stereo unspecified)
active: SR leukemia -41.6% | OVCAR-3 ovarian -49.2% | SW-620 colon -28.4%
inactive: OVCAR-8 ovarian 81.8% | OVCAR-5 ovarian 95.9% | OVCAR-4 ovarian 57.7% | SK-OV-3 ovarian 112% | HS 578T breast 111% | NCI/ADR-RES ovarian 71.5% | T-47D breast 59.3% | BT-549 breast 79% | MDA-MB-435 melanoma 24.4% | MCF7 breast 41.3% | HCT-116 colon 94.5% | HCC-2998 colon 95.9% | KM12 colon 96.7%

COc1cc2cc(Oc3ccc(NC(=O)Nc4ccc(F)c(C(F)(F)F)c4)cc3)c(C)nc2cc1OCCN1CCOCC1
inactive: OVCAR-8 ovarian 13.8% | OVCAR-5 ovarian 66.9% | OVCAR-4 ovarian 27.3% | SK-OV-3 ovarian 41.3% | IGROV1 ovarian 32.7% | HS 578T breast 65.8% | NCI/ADR-RES ovarian 12% | T-47D breast 21.8% | BT-549 breast 40.3% | MDA-MB-435 melanoma 16.5% | SW-620 colon 15.5% | HCC-2998 colon 44.9% | KM12 colon 11.2%
active: SR leukemia -15.2% | MCF7 breast 3.62% | HCT-116 colon 9.66%

N#CC1=C(N)Oc2c(sc3c(Br)cccc23)C1c1ccc([N+](=O)[O-])cc1 (stereo unspecified)
inactive: OVCAR-8 ovarian 25.3% | OVCAR-5 ovarian 31.1% | OVCAR-4 ovarian 39.8% | SK-OV-3 ovarian 34% | HS 578T breast 10.8% | T-47D breast 64.9% | BT-549 breast 28.8% | SW-620 colon 18.1% | MCF7 breast 10.2% | HCC-2998 colon 10.2%
active: SR leukemia -8.87% | OVCAR-3 ovarian 3.67% | NCI/ADR-RES ovarian -26.9% | MDA-MB-435 melanoma -58.4% | HCT-116 colon 8.77% | KM12 colon 8.9%

CCCCn1c(=O)c(-c2cc(-c3ccc(Cl)cc3)nc(-c3ccc(Cl)cc3)c2)cc2ccc(Cl)cc21
inactive: SR leukemia 98.1% | OVCAR-8 ovarian 108% | OVCAR-5 ovarian 94.1% | OVCAR-4 ovarian 109% | SK-OV-3 ovarian 99.6% | IGROV1 ovarian 105% | HS 578T breast 108% | NCI/ADR-RES ovarian 95.9% | T-47D breast 99.6% | BT-549 breast 105% | MDA-MB-435 melanoma 103% | SW-620 colon 100% | MCF7 breast 93.1% | HCT-116 colon 105% | HCC-2998 colon 103% | KM12 colon 99.3%

CN1C(=O)CNC(=O)[C@H](NC(=O)c2nc3ccccc3cc2O)CSSC[C@H]1C(=O)NCCCc1nc2ccccc2cc1O
active: SR leukemia -46.3% | OVCAR-3 ovarian 9.86%
inactive: OVCAR-8 ovarian 86.2% | OVCAR-5 ovarian 121% | OVCAR-4 ovarian 96% | SK-OV-3 ovarian 113% | HS 578T breast 90.7% | NCI/ADR-RES ovarian 102% | T-47D breast 78% | BT-549 breast 75.8% | MDA-MB-435 melanoma 44% | SW-620 colon 48.2% | MCF7 breast 55.1% | HCT-116 colon 70% | HCC-2998 colon 74.7% | KM12 colon 27%
